Assay results as given in PubChem BioAssay (EPA / NIEHS).
Calls of active or inactive are those of the source. Rule for the calls: active = hit-call score of the fitted dose curve at least 0.9, where 1 is the maximum; inactive = score below 0.9.

Tests used:
Conditions in all cases: mRNA level, 48 h; actives raise or lower the signal
[1] = read-out: Apoptosis regulator Bcl-2 (Homo sapiens) (UniProt P10415); experiment: LTEA_HepaRG_BCL2: Life Technologies and Expression Analysis (LTEA) Assay for Bcl-2 gene using HepaRG (AID 2283475)
Procedure, shortened: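 Plated human HepaRG cells are exposed to test chemicals for 48 h across eight concentrations from 100 uM downward in half-log steps (0.5% DMSO). BCL2 expression is then measured by qRT-PCR with housekeeping normalisation and fitted bidirectionally against vehicle.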

[2] = read-out: Bcl-2 (BID) gene, BID (gene 637); experiment: LTEA_HepaRG_BID: Life Technologies and Expression Analysis (LTEA) Assay for Bcl-2 (BID) gene using HepaRG (AID 2283476)
Procedure, shortened: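 Cells are plated, cultured 48 h, switched to serum-free induction medium, then dosed 48 h (100 uM top, half-log steps, 0.5% DMSO). RNA is isolated and BID expression read by qRT-PCR.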

[3] = read-out: Caspase-3 (Homo sapiens) (UniProt P42574); experiment: LTEA_HepaRG_CASP3: Life Technologies and Expression Analysis (LTEA) Assay for cysteine-aspartic acid protease (CASP3) using HepaRG (AID 2283477)
Procedure, shortened: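 In HepaRG liver cells dosed for 48 h at up to 100 uM (eight-point, duplicate), CASP3 expression changes are scored by qRT-PCR. Activity is fitted in both directions with 0.5% DMSO as baseline.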

[4] = read-out: Cytochrome P450 (CYP24A1), CYP24A1 (gene 1591); experiment: LTEA_HepaRG_CYP24A1: Life Technologies and Expression Analysis (LTEA) Assay for Cytochrome P450 (CYP24A1) using HepaRG (AID 2283478)
Procedure, shortened: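 Human liver HepaRG cultures receive each chemical for 48 h across an eight-point half-log series topping at 100 uM in 0.5% DMSO. Induction or suppression of CYP24A1 mRNA is scored relative to vehicle after housekeeping-gene normalization.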

[5] = read-out: Cytochrome P450 (CYP1A2), CYP1A2 (gene 1544); experiment: LTEA_HepaRG_CYP1A2: Life Technologies and Expression Analysis (LTEA) Assay for Cytochrome P450 (CYP1A2) using HepaRG (AID 2283479)
Procedure, shortened: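 Assesses CYP1A2 mRNA in human HepaRG liver cells after 48 h chemical exposure at up to 100 uM. Values come from qRT-PCR with bidirectional curve fitting relative to DMSO.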

[6] = read-out: cysteine-aspartic acid protease (CASP8), CASP8 (gene 841); experiment: LTEA_HepaRG_CASP8: Life Technologies and Expression Analysis (LTEA) Assay for cysteine-aspartic acid protease (CASP8) using HepaRG (AID 2283480)
Procedure, shortened: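 qRT-PCR readout of CASP8 mRNA, normalized to three housekeeping genes, after 48 h chemical exposure of HepaRG cells; 8-point half-log series, top 100 uM, 0.5% DMSO vehicle. Bidirectional curve fitting against DMSO baseline.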

[7] = read-out: Cytochrome P450 (CYP2B6), CYP2B6 (gene 1555); experiment: LTEA_HepaRG_CYP2B6: Life Technologies and Expression Analysis (LTEA) Assay for Cytochrome P450 (CYP2B6) using HepaRG (AID 2283481)
Procedure, shortened: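 Using 48 h treatment of HepaRG cells in serum-free induction medium, concentrations spanned half-log steps from 100 uM in 0.5% DMSO vehicle. CYP2B6 mRNA induction or loss is scored by qRT-PCR against DMSO.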

[8] = read-out: Cytochrome P450 2C19 (Homo sapiens) (UniProt P33261); experiment: LTEA_HepaRG_CYP2C19: Life Technologies and Expression Analysis (LTEA) Assay for CYP2C19 using HepaRG (AID 2283482)
Procedure, shortened: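 Human HepaRG liver cells received test chemicals for 48 h (highest 100 uM, half-log dilutions in 0.5% DMSO). CYP2C19 mRNA induction or loss is read by multiplexed qRT-PCR and fitted in both directions versus vehicle.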

[9] = read-out: CYP2C8 (gene 1558); experiment: LTEA_HepaRG_CYP2C8: Life Technologies and Expression Analysis (LTEA) Assay for CYP2C8 using HepaRG (AID 2283483)
Procedure, shortened: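 HepaRG (human liver line), 48 h chemical exposure, 8-pt half-log series from 100 uM, 0.5% DMSO vehicle. Readout: CYP2C8 transcript by qRT-PCR, housekeeping-normalized. Bidirectional fit vs DMSO baseline.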

[10] = read-out: CYP2C9 (gene 1559); experiment: LTEA_HepaRG_CYP2C9: Life Technologies and Expression Analysis (LTEA) Assay for CYP2C9 using HepaRG (AID 2283484)
Procedure, shortened: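 HepaRG, 48 h dosing, 8-pt half-log series, top 100 uM, 0.5% DMSO vehicle. Read-out: CYP2C9 transcript by TaqMan qRT-PCR, housekeeping-normalized (ACTB/GAPDH/POLR2A). Gain or loss fitted vs DMSO baseline.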

Cytochrome P450 2C19 (Homo sapiens), sequence (P33261 whole entry, looked up): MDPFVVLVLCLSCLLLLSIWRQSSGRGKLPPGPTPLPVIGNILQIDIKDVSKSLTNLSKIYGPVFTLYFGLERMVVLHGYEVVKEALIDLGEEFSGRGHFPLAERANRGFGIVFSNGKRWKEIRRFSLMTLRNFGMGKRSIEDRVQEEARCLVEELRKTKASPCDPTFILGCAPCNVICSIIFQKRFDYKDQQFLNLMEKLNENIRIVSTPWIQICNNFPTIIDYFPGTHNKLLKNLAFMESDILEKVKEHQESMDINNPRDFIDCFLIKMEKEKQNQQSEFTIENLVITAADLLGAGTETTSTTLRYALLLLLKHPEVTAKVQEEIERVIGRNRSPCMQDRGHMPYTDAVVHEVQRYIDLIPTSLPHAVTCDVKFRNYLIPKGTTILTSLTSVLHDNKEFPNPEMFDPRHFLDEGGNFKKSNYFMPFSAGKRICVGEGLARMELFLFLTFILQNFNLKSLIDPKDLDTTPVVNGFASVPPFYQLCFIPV
Apoptosis regulator Bcl-2 (Homo sapiens), sequence (P10415 whole entry, looked up): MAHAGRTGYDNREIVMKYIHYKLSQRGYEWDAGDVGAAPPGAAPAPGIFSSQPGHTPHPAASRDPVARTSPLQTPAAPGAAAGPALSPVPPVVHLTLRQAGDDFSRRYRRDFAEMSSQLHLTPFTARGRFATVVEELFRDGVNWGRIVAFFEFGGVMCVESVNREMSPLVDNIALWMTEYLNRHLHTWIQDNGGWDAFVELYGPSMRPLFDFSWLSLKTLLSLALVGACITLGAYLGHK
Caspase-3 (Homo sapiens), sequence (P42574 whole entry, looked up): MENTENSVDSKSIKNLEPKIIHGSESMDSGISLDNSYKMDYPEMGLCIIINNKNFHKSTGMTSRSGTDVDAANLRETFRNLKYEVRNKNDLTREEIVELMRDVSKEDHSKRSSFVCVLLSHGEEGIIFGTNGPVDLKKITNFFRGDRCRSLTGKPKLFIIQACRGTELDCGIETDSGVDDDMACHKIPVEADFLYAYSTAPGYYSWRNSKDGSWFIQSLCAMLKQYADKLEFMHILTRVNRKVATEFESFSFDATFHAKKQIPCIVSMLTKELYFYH

Structure (SMILES)	outcome [1]	AC50 [2]	AC50 [3]	outcome [4]	AC50 [5]	outcome [6]	AC50 [7]	AC50 [8]	AC50 [9]	AC50 [10]	AC50 [1]	outcome [3]	outcome [5]	AC50 [6]	outcome [2]	outcome [9]	outcome [10]	outcome [7]	outcome [8]
CCN(C(=O)c1cc(C)cc(OC[C@H](C)Nc2ccncc2)c1)C(C)C	inactive	0.143 µM (active)	19.6 µM (active)	inactive	12.7 µM (active)	inactive	7.91 µM (active)	8.16 µM (active)	58.4 µM (active)	56.6 µM (active)	–	–	–	–	–	–	–	–	–
O=C(OC[C@H]1O[C@@H](OC(=O)c2cc(O)c(O)c(OC(=O)c3cc(O)c(O)c(O)c3)c2)[C@H](OC(=O)c2cc(O)c(O)c(OC(=O)c3cc(O)c(O)c(O)c3)c2)[C@@H](OC(=O)c2cc(O)c(O)c(OC(=O)c3cc(O)c(O)c(O)c3)c2)[C@@H]1OC(=O)c1cc(O)c(O)c(OC(=O)c2cc(O)c(O)c(O)c2)c1)c1cc(O)c(O)c(OC(=O)c2cc(O)c(O)c(O)c2)c1	–	7.63 µM (active)	–	inactive	–	–	10.2 µM (active)	15.2 µM (active)	15.2 µM (active)	10.4 µM (active)	28.4 µM (active)	inactive	inactive	9.48 µM (active)	–	–	–	–	–
CC(C)c1cccc(C(C)C)c1N1C(=O)c2ccc(O)cc2C1=O	–	–	–	inactive	–	inactive	88.6 µM (active)	91.5 µM (active)	–	–	86.2 µM (active)	inactive	inactive	–	inactive	inactive	inactive	–	–
C=CCCCCCCCCC(=O)O	inactive	–	–	inactive	50 µM (active)	inactive	–	–	–	–	–	inactive	–	–	inactive	inactive	inactive	inactive	inactive
COc1ccc2sc(C(=O)Nc3nnn[nH]3)c(OC(C)C)c2c1	–	–	–	inactive	15.8 µM (active)	–	87.1 µM (active)	87 µM (active)	–	50 µM (active)	25.2 µM (active)	inactive	–	39.2 µM (active)	inactive	inactive	–	–	–
On1ccccc1=S	inactive	–	–	inactive	–	inactive	–	–	–	–	–	inactive	inactive	–	inactive	inactive	inactive	inactive	inactive
O=C1CCC(N2C(=O)c3ccccc3C2=O)C(=O)N1 (stereo not given)	inactive	–	–	inactive	–	inactive	–	–	–	–	–	inactive	inactive	–	inactive	inactive	inactive	inactive	inactive
CC[C@H]1CC[C@H](NCc2cc3c(cc2OC)[C@H]2C[C@H]2C(=O)N3C)[C@H](c2ccccc2)N1	inactive	–	–	inactive	33.8 µM (active)	inactive	11.7 µM (active)	10.8 µM (active)	11.1 µM (active)	–	–	inactive	–	–	inactive	–	inactive	–	–
CC(C)CCO	inactive	–	–	inactive	–	inactive	–	–	–	–	–	inactive	inactive	–	inactive	inactive	inactive	inactive	inactive
COC(=O)c1c(Cl)c(Cl)c(C(=O)OC)c(Cl)c1Cl	inactive	–	–	inactive	–	inactive	–	–	–	–	–	inactive	inactive	–	inactive	inactive	inactive	inactive	inactive
